We go through 21 compounds from PubChem BioAssay (NCATS).

Records with an inconclusive call do not appear. Values without a mark were called inactive. Activity calls are given as the source filed them. Calls come from the whole dose curve; as a rule, active = well fitted inhibition curve with a large enough effect; inconclusive = small, poorly fitted or top-dose-only effect, or effect the other way; inactive = flat fitted curve, though single readings scatter.
% is set by controls: 0 for no effect and ±100 for the full control effect.

The test can be described thus: Quantitative high throughput screen for delayed death inhibitors of the malarial parasite plastid, 48 hour incubation (AID 488752). Note: nearly all actives have a fitted effect of over 65% in size. As to conditions: Plasmodium falciparum growth; series mostly up to 28.7 µM; activity change, negative = inhibition: at the top concentration. An excerpt: NIH Molecular Libraries Probe Production Network [MLPCN]
NIH Chemical Genomics Center [NCGC]
Assay Provider: David Fidock and Eric Ekland, Columbia University
The goal of this screen is to discover new antimalarial compounds that act by inhibiting the development of the apicoplast in the malarial parasite Plasmodium falciparum. The biochemical processes that make this organelle essential for erythrocytic stage parasites are not well understood. However, antibiotics, such as azithromycin and tetracycline, which target the apicoplast translational machinery, have a potent antimalarial effect.
We have developed a cell-based assay that measures parasite growth based on the expression of an integrated copy of a firefly luciferase reporter. To detect small molecules that cause this 'delayed death' phenotype, erythrocytes infected with the luciferase-expressing parasites were incubated with compounds for either one or two generations, corresponding to 48 and 96 hours, respectively. Compounds that inhibit parasite growth in the second generation, but not the first, should be enriched in antimalarials that target the apicoplast. Growth inhibition is detected by a decrease in luciferase activity
Four microliters of culture medium (RPMI 1640 with 0.5% w/v Albumax (GIBCO), 24 mM sodium bicarbonate and 10 ug/mL gentamycin) were dispensed by a Multi-drop Combi into white solid 1536-well plates (Grenier) and 23 nL compound was added by a pin tool. Four microliters of infected erythrocytes (2% hematocrit, 0.1% parasitemia final concentration) in culture medium were dispensed and the plates incubated for 48 hours at 37 C in 5% CO2. Two microliters of luciferase detection reagent was added and luminescence was detected by a ViewLux (PerkinElmer) reader
For the compound `O=C1NCC2(CCN(CCc3ccccc3)CC2)O1`, the “activity change, negative = inhibition” value was 4.27%.
With `COC(=O)[C@@H]1[C@H]2C[C@H]3c4[nH]c5ccccc5c4CCN3C[C@@H]2CC[C@@H]1O`, the “activity change, negative = inhibition” value is -3.38%.
With `CCCNC(=O)NS(=O)(=O)c1ccc(Cl)cc1`, the “activity change, negative = inhibition” value was 2.08%.
As to `NCCS`, the “activity change, negative = inhibition” value was -14.5%.
For `O=C1NC(=O)C(c2ccccc2)(c2ccccc2)N1`, the “activity change, negative = inhibition” value is -13.3%.
The same measure, in the same setting: with `NC(N)=Nc1nc(CSCC/C(N)=N/S(N)(=O)=O)cs1` the figure was -2.19%; with `CCN(CC)CCNC(=O)c1ccc(N)cc1`, -5.14%; with `CC(=O)c1ccc(S(=O)(=O)NC(=O)NC2CCCCC2)cc1`, -9.92%.
Same read-out and setting: with `O=C(O)CCc1nc(-c2ccccc2)c(-c2ccccc2)o1` the figure was -6.78%; with `Cc1cccc(C)c1OCC(C)N` (stereo unspecified), 14.3%.
For the compound `C[N+](C)(C)CCCCCC[N+](C)(C)C`, the result was inactive.
On to `CC(C)(C)c1ccc(C(O)CCCN2CCC(C(O)(c3ccccc3)c3ccccc3)CC2)cc1` (stereo unspecified), for which the “activity change, negative = inhibition” value is -4.43%.
As to `CCN(CC)C(=O)c1ccc(O)c(OC)c1`, the “activity change, negative = inhibition” value was -16.6%.
As for `CCN1CCC[C@H]1CNC(=O)c1cc(S(N)(=O)=O)ccc1OC`, the “activity change, negative = inhibition” value was -3.09%.
Same read-out and setting: with `CC(C)NCC(O)COc1cccc2[nH]ccc12` (stereo unspecified) the figure was 10.3%; with `Clc1ccc(Cn2c(CN3CCCC3)nc3ccccc32)cc1`, -27.3%; with `COc1ccccc1N1CCN(CCCNc2cc(=O)n(C)c(=O)n2C)CC1`, -6.44%.
`CC(=O)CCCCn1c(=O)c2c(ncn2C)n(C)c1=O`: the “activity change, negative = inhibition” value is 14%.
As to `CCN(CC)CCOC(=O)c1ccc(N)cc1`, the “activity change, negative = inhibition” value is 8.19%.
As for `CC(=O)N[C@@H](CS)C(=O)O`, the “activity change, negative = inhibition” value is 1.09%.
For `CN(C)CCC(c1ccccc1)c1ccccn1` (stereo unspecified), the “activity change, negative = inhibition” value is -5.51%.
